Measurements: PubChem BioAssay AID1159580 (chemical genetic matrix, 2015)
“And” between values parts separate entries of the source, which are not always exact repeats. Identical values can stand only once. In all, about 5,500 compounds went through this assay and about 2,000 (36%) were called active. Another 18% or so got no clear call; they are omitted. Rule as the data show it: active = normalized growth mostly below about 0.91 (no sharp cut-off); inconclusive = no clear call, values can overlap the other calls; inactive = mostly above about 0.92. This is one part of the list.

Assay: chemical genetic growth profiling, strain panel (AID 1159580);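 also: tested at 20 µM; growth read once vehicle control cultures reached saturation at 30 °C; 1 = growth at the plate median or of vehicle wells; lower values mean less growth of the strain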
Details: S. cerevisiae deletion strains, growth OD

Measured: normalized growth

CC(NCCc1ccc(O)cc1)C(O)c1ccc(O)cc1 (centres undefined)
active: locus YAL026C, strain drs2, active compounds read low 0.504 | locus YDR392W, strain spt3, active compounds read low 0.189 | locus YGL253W, strain hxk2, active compounds read low 0.766 | locus YHR142W, strain chs7, active compounds read low 0.812
inactive: locus YAL021C, strain ccr4, active compounds read low 0.997 | locus YAL030W, strain snc1, active compounds read low 1.01 | locus YBL061C, strain skt5, active compounds read low 0.991 | locus YBR009C, strain hhf1, active compounds read low 1.04 | locus YBR021W, strain FUR4, active compounds read low 0.962 | locus YBR023C, strain chs3, active compounds read low 0.989 | locus YBR171W, strain sec66, active compounds read low 0.994 | locus YBR229C, strain ROT2, active compounds read low 0.988 | locus YBR231C, strain swc5, active compounds read low 1.01 | locus YBR279W, strain paf1, active compounds read low 0.978 | locus YCL011C, strain gbp2, active compounds read low 0.991 | locus YCL016C, strain dcc1, active compounds read low 0.968 | locus YCL029C, strain bik1, active compounds read low 0.977 | locus YCL061C, strain MRC1, active compounds read low 0.999 | locus YCL069W, strain vba3, active compounds read low 0.973 | locus YCR088W, strain abp1, active compounds read low 0.997 | locus YDL005C, strain med2, active compounds read low 0.983 | locus YDL035C, strain GPR1, active compounds read low 0.982 | locus YDL040C, strain nat1, active compounds read low 0.99 | locus YDL074C, strain BRE1, active compounds read low 0.999 | locus YDL101C, strain DUN1, active compounds read low 0.985 | locus YDL134C, strain PPH21, active compounds read low 0.977 | locus YDL185W, strain tfp1, active compounds read low 0.979 | locus YDL192W, strain arf1, active compounds read low 0.982 | locus YDR001C, strain nth1, active compounds read low 0.998 | locus YDR069C, strain doa4, active compounds read low 1.01 | locus YDR101C, strain arx1, active compounds read low 0.997 | locus YDR137W, strain rgp1, active compounds read low 0.982 | locus YDR150W, strain NUM1, active compounds read low 0.994 | locus YDR159W, strain sac3, active compounds read low 1 | locus YDR162C, strain NBP2, active compounds read low 0.984 | locus YDR195W, strain ref2 0.99 | locus YDR297W, strain sur2, active compounds read low 1.01 | locus YDR318W, strain mcm21, active compounds read low 0.986 | locus YDR334W, strain swr1, active compounds read low 0.984 | locus YDR335W, strain msn5, active compounds read low 0.952 | locus YDR388W, active compounds read low 0.981 | locus YDR502C, strain sam2, active compounds read low 0.983 | locus YEL003W, strain gim4, active compounds read low 0.999 | locus YEL037C, strain rad23, active compounds read low 0.954 | locus YEL061C, strain CIN8 (second series), active compounds read low 0.989 | locus YEL061C, strain CIN8, active compounds read low 0.993 | locus YER015W, strain faa2, active compounds read low 0.995 | locus YER016W, strain bim1, active compounds read low 0.984 | locus YER110C, active compounds read low 0.977 | locus YER111C, strain swi4, active compounds read low 0.979 | locus YER155C, strain BEM2 (second series), active compounds read low 0.948 | locus YER155C, strain BEM2, active compounds read low 0.983 | locus YER167W, strain BCK2, active compounds read low 0.983 | locus YFR010W, strain ubp6, active compounds read low 0.922 | locus YGL078C, strain dbp3, active compounds read low 0.984 | locus YGL086W, strain mad1, active compounds read low 0.987 | locus YGL167C, strain pmr1, active compounds read low 0.997 | locus YGL173C, strain kem1, active compounds read low 1.02 | locus YGL227W, strain vid30, active compounds read low 0.993 | locus YGL240W, strain doc1, active compounds read low 1.02 | locus YGL248W, strain PDE1, active compounds read low 0.996 | locus YGR078C, strain PAC10, active compounds read low 1 | locus YGR135W, strain pre9, active compounds read low 0.972 | locus YGR229C, strain SMI1, active compounds read low 0.989 | locus YGR252W, strain gcn5, active compounds read low 0.946 | locus YHR013C, strain ard1, active compounds read low 0.953 | locus YHR027C, strain rpn1, active compounds read low 1.01 | locus YHR030C, strain SLT2, active compounds read low 0.986 and 1 | locus YHR079C, strain IRE1 (second series), active compounds read low 0.979 | locus YHR079C, strain IRE1, active compounds read low 1.01 | locus YHR094C, strain hxt1, active compounds read low 0.978 | locus YHR129C, strain ARP1, active compounds read low 0.986 | locus YHR200W, strain rpn10, active compounds read low 0.985 | locus YIL066C, strain RNR3, active compounds read low 0.99 | locus YIL073C, strain SPO22, active compounds read low 0.946 | locus YIL125W, strain kgd1, active compounds read low 0.99 | locus YIR030C, strain dcg1, active compounds read low 0.983 | locus YJL092W, strain hpr5, active compounds read low 0.973 | locus YJL095W, strain BCK1 (second series), active compounds read low 0.998 | locus YJL095W, strain BCK1, active compounds read low 1.03 and 1.02 | locus YJL115W, strain asf1, active compounds read low 0.975 | locus YJL129C, strain trk1, active compounds read low 0.973 | locus YJL134W, strain LCB3, active compounds read low 0.99 | locus YJL154C, strain vps35, active compounds read low 0.983 | locus YJL164C, strain tpk1, active compounds read low 0.987 | locus YJL166W, strain qcr8, active compounds read low 1.03 | locus YJL168C, strain set2, active compounds read low 0.983 | locus YJL187C, strain SWE1 (second series), active compounds read low 1 | locus YJL187C, strain SWE1, active compounds read low 0.998
